The results in this text go back to PubChem BioAssay AID652094 (National Center for Advancing Translational Sciences (NCATS), 2013).

Molecules are shown by their SMILES. Activity calls are given as the source filed them.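 Rule for the calls: active = lower glucosylceramide lipid buildup in Gaucher patient macrophages after compound treatment; inactive = the rest.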

The nature of the assay: Extended Characterization of Activators of N370S glucocerebrosidase as a Potential Chaperone Treatment of Gaucher Disease: Quantification of GlcCer accumulation in Gaucher macrophages. As to conditions: Gaucher patient macrophages, GlcCer-BODIPY accumulation fluorescence. An excerpt: Glucocerebrosidase (GCase) catalyzes the hydrolysis of beta-glucocerebroside (GC) to glucose and ceramide in lysosomes. Mutations in the glucocerebrosidase gene result in Gaucher disease, an autosomal recessive lysosomal storage disorder. Many of the mutations encountered in patients with Gaucher disease are missense alterations that may cause misfolding, decreased stability and/or mistrafficking of this lysosomal protein. […] These inhibitors include iminosugar analogs and other inhibitors that were discovered as part of previous work. However, the enhancement of enzyme activity by the chaperone action of an enzyme inhibitor must be balanced against the direct inhibition of the enzyme. […] In this extended characterization of our probe, we have further characterized the activity of probes in relevant models of Gaucher disease. This assay attempts to quantitate GC concentration in patient-derived macrophages following compound incubation. NIH Chemical Genomics Center [NCGC] NIH Molecular Libraries Probe Production Centers Network [MLPCN] […]
In order to quantify macrophage GlcCer accumulation, erythrocyte ghosts were labeled with N-[11- (dipyrrometheneboron difluoride) undecanoyl]-D-Glucosyl-beta1-1'-D-erythro-sphingosine (C11 TopFluor Glucosyl Ceramide) (Avanti Polar Lipid) for 30 min at 37 degrees C and fluorescence measured at 495/503 nm on a Victor 1420 multi-label counter (PerkinElmer).
With `C#Cc1ccc(NC(=O)c2cnn3c(C)cc(C)nc23)cc1`, the outcome is “active; decreased”.
